SMILES strings stand for the structures. Values joined by “and” are separate entries in the source; they are usually repeats but may differ in a detail not shown here. Identical values can stand only once. Hit rate of the full screen: of about 340,000 compounds, about 2,100 (0.62%) were called active. Only a sample is shown. Entries with a potency or affinity are not part of this list. Unmarked numbers belong to inactive results.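 The calls were made as follows: active = first-screen hits whose inhibition reached a set limit at any dose in the follow-up dose series; inconclusive = inhibition above the set first-screen limit but never retested; inactive = the rest.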

The text below walks through data of PubChem BioAssay AID624330 (Southern Research Specialized Biocontainment Screening …, 2012).

Sequence of Rac GTPase-activating protein 1 (Homo sapiens) (Q9H0H5 whole entry, looked up): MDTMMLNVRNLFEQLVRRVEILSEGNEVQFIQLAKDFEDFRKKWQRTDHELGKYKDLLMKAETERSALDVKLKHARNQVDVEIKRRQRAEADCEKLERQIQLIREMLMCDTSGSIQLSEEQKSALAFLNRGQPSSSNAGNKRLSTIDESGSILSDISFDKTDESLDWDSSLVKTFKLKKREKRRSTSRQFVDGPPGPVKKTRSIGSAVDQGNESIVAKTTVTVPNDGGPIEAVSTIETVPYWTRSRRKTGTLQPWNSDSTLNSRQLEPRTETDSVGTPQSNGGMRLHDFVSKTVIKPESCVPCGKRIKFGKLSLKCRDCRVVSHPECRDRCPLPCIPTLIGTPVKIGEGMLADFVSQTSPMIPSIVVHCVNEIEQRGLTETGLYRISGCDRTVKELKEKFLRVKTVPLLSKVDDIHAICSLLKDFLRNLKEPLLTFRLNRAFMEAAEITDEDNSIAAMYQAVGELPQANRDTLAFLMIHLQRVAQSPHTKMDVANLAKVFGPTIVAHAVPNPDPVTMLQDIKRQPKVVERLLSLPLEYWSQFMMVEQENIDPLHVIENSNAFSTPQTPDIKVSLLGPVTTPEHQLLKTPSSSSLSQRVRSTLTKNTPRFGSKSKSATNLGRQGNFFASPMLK

This experiment concerns the target Rac GTPase-activating protein 1 (Homo sapiens) (UniProt Q9H0H5). Description: MgcRacGAP GTPase-activating activity inhibitors, confirmation, biochemical, ADP Hunter fluorescence, primary and confirmatory (AID 624330).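 Also: fluorescence reports GDP produced by GAP-driven GTP hydrolysis.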 Particulars: MgcRacGAP-stimulated Rac1 GTP hydrolysis, at 30 µM, stronger effect = higher value, GST-tagged Rac1 F28L mutant substrate.
Turning to `CCN(CC)c1ccc(C=NN2CCCCCC2)cc1`, the inhibition was -1.67%.
In the case of `C(=N\N1CCN(Cc2ccccc2)CC1)/c1ccccc1`, the inhibition is 8.38%.
Regarding `CCN(CC)c1ccc(/C=N/N2CCN(c3ccccn3)CC2)cc1`, the inhibition is 13.5%.
As for `CN1CCN(/N=C/c2ccc(N(C)c3ccccc3)cc2)CC1`, the inhibition is 27.2%.
`CCOc1ccc(/C=N/N2CCN(Cc3ccccc3)CC2)cc1`: the inhibition was -1.17%.
`CCN(CC)c1ccc(/C=N\N2CCN(Cc3ccc(C)cc3)CC2)cc1`: the inhibition is 20.7%.
For `CN1CCN(/N=C/c2ccc(N(c3ccccc3)c3ccccc3)cc2)CC1`, the inhibition was 15.3%.
On to `CCOc1ccccc1/C=N/N1CCN(Cc2ccccc2)CC1`, for which the inhibition is -6.47%.
To `COc1cccc(-c2nn(C)c3sc(C(=O)NCc4ccc(C)cc4)cc23)c1` belongs 5.17%; to `CCOC(=O)c1[nH]c(C)c(C(=O)OCC(=O)NCc2ccc(OC)c(OC)c2)c1C`, 1.24%; to `Cn1ncc2c(NCc3ccccc3)nc(NCCCO)nc21`, 8.06%.
Take `CC(C)CC(NC(=O)OC(C)(C)C)c1cn([C@@H](Cc2cc3ccccc3[nH]2)C(=O)N2CCN(C(=O)OC(C)(C)C)CC2)nn1` (some centres undefined): the inhibition was 9.06%.
As to `COC(=O)c1c(C)[nH]c(C(=O)OC(C)C(=O)N2CCOCC2)c1C` (centres undefined), the inhibition is 13.4%.
For `O=C(COC(=O)CC12CC3CC(CC(C3)C1)C2)Nc1ncc(Cl)cc1Cl`, the inhibition is 3.82%.
Take `COc1ccc(C(=O)OCC(=O)N2CCN(C(=O)c3ccco3)CC2)cc1OC`: the inhibition is 0.19%.
With `COc1ccc2c(c1)C(c1ccc(C)o1)=NNC(c1ccccc1)=N2`, the inhibition was 2.46%.
On to `CCC1=NN(C(=O)Cc2ccccc2)C(O)(c2ccncc2)C1` (centres undefined), for which the inhibition is 5.64%.
For `CCN(Cc1ccccc1)c1ccc(/C=N/NC(=O)c2cccc(S(=O)(=O)N3CCOCC3)c2)cc1`, the inhibition was 9.77%.
As for `CCN(CC)c1ccc(/C=N/N2CCN(Cc3ccccc3)CC2)c(O)c1`, the inhibition is 25.7%.
As for `CCN(CC)c1ccc(/C=N/N2CCN(Cc3ccc(C)cc3)CC2)c(O)c1`, the inhibition was 15.3%.
Turning to `CCN(CC)c1ccc(/C=N/N2CCN(c3ccccc3OC)CC2)cc1`, the inhibition is 13%.
For `Cc1c(N(CC(=O)O)S(=O)(=O)c2ccccc2)c(=O)n(-c2ccccc2)n1C`, the inhibition was 11.2%.
`O=C(c1ccc(NS(=O)(=O)c2cccc3cccnc23)cc1)N1CCCCC1`: the inhibition is -16.1%.
Consider `CCOc1ccc(NC(=O)CN(C)C(=O)c2ccc(C)c(S(=O)(=O)N3CCCCC3)c2)cc1OCC`, for which the inhibition is 6.08%.
The result for `O=[N+]([O-])c1ccc2[nH]c(O)c(N=NC(=S)NCC3CCCO3)c2c1` (centres undefined) reads 9.66%.
Take `COc1cccc(NC(=O)C(=O)NCC2CCCN2S(=O)(=O)c2ccccc2)c1` (centres undefined): the inhibition was 3.83%.
The result for `CCc1ccccc1-n1nnnc1-c1cnccc1C(F)(F)F` reads 4.03%; that for `O=S(=O)(Cc1c(F)cccc1Cl)c1ncn[nH]1`, 5.34%.
For `CN(C)c1ccc(CNn2cnnc2SCC(=O)NC(C)(C)C)cc1`, the inhibition is 14.5%.
For the molecule `Cc1[nH]n(-c2cccc(Cl)c2)c(=O)c1-c1ccccc1`, the inhibition is 30.6%.
To `Cc1[nH]n(-c2ccccc2)c(=O)c1-c1ccc(Cl)cc1` belongs 8.45%; to `COc1ccc([N+](=O)[O-])cc1N(CC(=O)N1CCN(Cc2ccccc2)CC1)S(C)(=O)=O`, 6.86%.
On to `COc1ccc(OC)c(NC(=O)COC(=O)CCCN2C(=O)c3ccccc3C2=O)c1`, for which the inhibition is 3.2%.
As to `C[C@@H]1COC(=O)CCC/C=C\C[C@@H](CC(=O)N(CCO)Cc2ccccc2)C(=O)N1`, the inhibition is 4.52%.
The result for `COc1ccc(-c2cc3ccccc3n2CC(O)CN2CCC(C)CC2)cc1` (centres undefined) reads 9.85%; that for `COc1ccc(-c2cc3ccccc3n2CC(O)CN2CCOCC2)cc1` (centres undefined), 4.64%; that for `COc1ccc(C(=O)N/C(=C\c2ccc(-c3cccc([N+](=O)[O-])c3)o2)C(=O)NCCCN2CCOCC2)cc1`, -23.2%.
To `Cc1cccc(C)c1NC(=O)Cn1nnc(-c2ccc(N3CCOCC3)cc2)n1` belongs 3.65%; to `Cc1nc(N2CCN(c3ccccc3F)CC2)[nH]c(=O)c1C`, 6.5%.
To `Cc1c(C(=O)N(Cc2ccncc2)CC2CCCO2)oc2c(F)cccc12` (centres undefined) belongs 5.69%; to `COc1cc(C=O)ccc1OC(=O)c1cccnc1`, 7.23%.
For the molecule `COc1cc(/C=N/NC(=O)c2ccncc2)ccc1OC(=O)c1cc(OC)c(OC)c(OC)c1`, the inhibition is 16.1%.
`COc1cc(C=O)ccc1OC(=O)c1ccncc1`: the inhibition is 14.9%.
To `COc1cc(/C=N/n2cnnc2)ccc1OC(=O)c1ccco1` belongs 16.6%.
In the case of `COc1cc(CC(=O)OCc2cccc([N+](=O)[O-])c2)cc(OC)c1OC`, the inhibition is 2.78%.
Take `CCCCCC(=O)Nc1ccc(N2CCN(C(=O)CCC)CC2)cc1`: the inhibition was -1.29%.
In the case of `CCOC(=O)C1(Cc2cccc(OC)c2)CCN(CC(O)CO)CC1` (centres undefined), the inhibition was -0.09%.
As to `CCOc1ccc(-c2nc3c(s2)CCc2onc(-c4ccc(OC)cc4)c2-3)cc1`, the inhibition was 1.06%.
Turning to `O=S(=O)(c1ccccc1Cl)N1CCCC1c1nc(-c2cccc(Cl)c2)no1` (centres undefined), the inhibition was 2.74%.
The result for `C[C@@H](C(=O)OCC(=O)NCCc1ccc(S(N)(=O)=O)cc1)N1C(=O)C2CCCCC2C1=O` (some centres undefined) reads -3.1%.
With `CCCn1c(=S)[nH]c2cc(Cl)ccc21`, the inhibition was 9.71%.
The result for `COc1ccc(-n2sc3c(c2=S)-c2cc(OC)ccc2NC3(C)C)cc1` reads -3.29%.
On to `COc1ccc2c(c1)-c1c(sn(-c3ccccc3)c1=S)C(C)(C)N2`, for which the inhibition was 18.2%.
For `Cc1ccc(CNc2nc3ccccc3n2C)cc1`, the inhibition was 13.6%.
To `CC(C)NC(=O)Nc1ccc2c(c1)C(=O)N([C@H](C)CO)C[C@H](C)[C@@H](CN(C)C(=O)Nc1ccc(C(F)(F)F)cc1)O2` belongs 12.5%; to `CCCN(CCC)CCOc1cc(C)ccc1C(C)C`, 18.2%.
Turning to `Cc1ccc(C(C)C)c(OCC#CCN2CCOCC2)c1`, the inhibition was 30.8%.
Turning to `O=C(c1cc2ccccc2oc1=O)N(Cc1ccccc1F)C1CCS(=O)(=O)C1` (centres undefined), the inhibition was 6.33%.
`OCCCNCc1ccc(Cl)cc1Cl`: the inhibition is -1.18%.
For the molecule `COc1cc(NC(=O)n2ncc3cc(Cl)ccc32)cc(OC)c1`, the inhibition is 5.31%.
The result for `COc1ccc(C)cc1NC(=O)n1ncc2cc(Cl)ccc21` reads 8.15%; that for `COc1ccc(S(=O)(=O)Nc2cccc(SC)c2)cc1C(=O)N1CCOCC1`, 9.83%; that for `Cc1ccccc1C(=O)NC(=S)Nc1ccccc1N1CCCC1`, 13.5%.
Consider `O=[N+]([O-])c1ccc(Nc2ccc(F)cc2)nc1`, for which the inhibition was 6.73%.
On to `Cc1ccc(NC2=C([N+](=O)[O-])CS(=O)(=O)C2)cc1`, for which the inhibition was 7.24%.
Consider `O=[N+]([O-])C1=C(Nc2cccc3ccccc23)CS(=O)(=O)C1`, for which the inhibition is 9.69%.
To `CC(=O)Nc1ccc(Nc2ccc([N+](=O)[O-])cn2)cc1` belongs 16.8%; to `O=C(CSc1ncccn1)Nc1ccc(Cl)c(S(=O)(=O)N2CCOCC2)c1`, 7.79%; to `CCOC(=O)N1CCN(CC(O)COc2c(OC)cccc2OC)CC1` (centres undefined), 9.23%.
Regarding `Cc1cc(C(=O)CCC(=O)Nc2ccc(C(N)=O)cc2)c(C)s1`, the inhibition is 15%.
On to `O=C(NC1CCCCC1)c1csnn1`, for which the inhibition was -0.31%.
On to `C=CCOc1ccccc1CN1CCCCCC1`, for which the inhibition is 13%.
For `C=CCOc1ccccc1CN1CCSCC1`, the inhibition is 14.2%.
The result for `O=S1(=O)CCN(Cc2ccccc2C(F)(F)F)CC1` reads 1.13%; that for `Fc1ccccc1CN1CCCCCCC1`, 10.2%; that for `CS(=O)(=O)N1CCN(Cc2ccccc2C(F)(F)F)CC1`, 8.59%.
For `Cc1ccc(S(=O)(=O)N2CCN(Cc3ccccc3C(F)(F)F)CC2)cc1`, the inhibition was 13%.
For `CCOC(=O)N1CCN(Cc2ccccc2F)CC1`, the inhibition is 17.8%.
On to `Cc1ccccc1CN1CCN(Cc2ccccc2C(F)(F)F)CC1`, for which the inhibition is 25.3%.
To `O=C1CCCC2=C1C(c1cccc(O)c1)C1=C(N2)c2ccccc2C1=O` (centres undefined) belongs -0.19%; to `Cc1ccc(NC(=O)C2Cc3ccccc3C(=O)O2)cc1` (centres undefined), -7.83%.
`O=C(CN(C(=O)CCC(=O)Nc1ccccn1)C1CCCC1)NCc1ccccc1`: the inhibition is 4.99%.
To `CCOc1ccccc1NC(=O)c1ccc2nc[nH]c2c1` belongs 4.69%; to `CCN(C(=O)COC(=O)c1ccc(=O)n(Cc2ccccc2)n1)C1CCCCC1`, 0.9%; to `O=S(=O)(NCC1CCCO1)c1ccc(Br)cc1` (centres undefined), 12.2%.
`CCOc1ccc(CCN2C(=S)N([C@@H](CC(C)C)CN3CCCC3CN3C(=S)NC[C@@H]3Cc3ccc(O)cc3)C[C@@H]2CC(C)C)cc1` (some centres undefined): the inhibition was 13.7%.
The result for `Cc1csc(NC(=O)C2CCCN2C(=O)Oc2ccccc2)n1` (centres undefined) reads 7.03%; that for `O=C(O)c1ccc(CSc2nnnn2-c2ccc(F)cc2)cc1`, 2.94%; that for `Cc1cc(C)nc(SCC(=O)c2ccc(C)c(C)c2)n1`, -8.22%.
To `COc1ccc(-n2nnnc2SCC(=O)c2ccc(O)c(O)c2)cc1` belongs 9.34%; to `Cc1cc(SCC(=O)c2ccc3c(c2)OCO3)nc2ccccc12`, 6.55%.
To `Cc1cc(C)nc(SCC(=O)c2ccc(F)cc2)n1` belongs 3.61%.
As to `Cc1cc(SCC(=O)O)nc2ccccc12`, the inhibition is 5.6% and 2.66%.
Consider `COCCN(CC(=O)NCc1ccc(OC)cc1)C(=O)CCC(=O)Nc1nccs1`, for which the inhibition was 9.76%.

As a reminder, the inhibition is the relative decrease from the control value, in per cent.
